Shown are actives, neighbours in structure and some others; about 3.5% of the full set was active somewhere.
BoNT-F LC inh = BoNT/F light chain protease inhibitors, primary screen, biochemical, flow cytometry, MLPCN library. AID 588497, 2011. Multiplex microsphere protease cleavage assay. actives 0.22% (n = 360,000). Botulinum neurotoxin type F light chain protease (Clostridium botulinum). inhibition, % at 10 µM; in the data active means inhibition above about 35%, passing the limit was not always enough; inconclusive means no clear call, values can overlap the other calls; further: plate controls were buffer without enzyme for full effect and enzyme alone for no effect
Bead autofluor = counter-screen for toxin protease inhibitors: compound fluorescence | compound autofluorescence counterscreen, microsphere flow cytometry; hits give high values | fluorescence intensity (test concentration not listed) | actives 3.1% (n = 360,000) | AID 624483; in the data active means fluorescence intensity above about 16000; inconclusive means no clear call, values can overlap the other calls
Anthrax LF inh2 = Bacillus anthracis LF protease inhibitors, primary screen, biochemical, multiplex microsphere, MLPCN library. Lethal factor (Bacillus anthracis), P15917. multiplex microsphere protease cleavage assay. inhibition, % at 10 µM. actives 0.12% (n = 360,000); further: plate controls were buffer without enzyme for full effect and enzyme alone for no effect
Target sequence (P15917 whole entry, looked up): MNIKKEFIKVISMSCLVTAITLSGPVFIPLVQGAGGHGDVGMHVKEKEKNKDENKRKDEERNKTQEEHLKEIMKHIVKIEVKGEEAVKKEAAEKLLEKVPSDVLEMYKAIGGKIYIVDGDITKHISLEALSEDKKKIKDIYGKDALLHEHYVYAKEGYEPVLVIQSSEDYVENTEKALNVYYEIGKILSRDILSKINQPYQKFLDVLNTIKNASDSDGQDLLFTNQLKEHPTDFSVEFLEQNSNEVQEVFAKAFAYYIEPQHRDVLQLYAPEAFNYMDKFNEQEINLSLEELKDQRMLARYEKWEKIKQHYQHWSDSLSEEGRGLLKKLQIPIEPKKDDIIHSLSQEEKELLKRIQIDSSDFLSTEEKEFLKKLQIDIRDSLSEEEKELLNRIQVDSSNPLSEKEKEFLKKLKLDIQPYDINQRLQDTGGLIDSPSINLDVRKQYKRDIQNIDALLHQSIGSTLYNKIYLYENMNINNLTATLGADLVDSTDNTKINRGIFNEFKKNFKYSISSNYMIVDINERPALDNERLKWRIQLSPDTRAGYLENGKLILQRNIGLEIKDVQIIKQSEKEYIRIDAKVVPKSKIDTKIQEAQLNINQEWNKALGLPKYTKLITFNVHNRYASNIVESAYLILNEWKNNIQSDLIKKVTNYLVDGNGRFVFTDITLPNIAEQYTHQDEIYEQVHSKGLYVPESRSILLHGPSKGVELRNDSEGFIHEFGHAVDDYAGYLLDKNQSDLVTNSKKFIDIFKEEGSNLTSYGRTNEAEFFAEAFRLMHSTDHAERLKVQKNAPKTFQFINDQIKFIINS
BoNT-A LC inh2 = BoNT/A light chain protease inhibitors, primary screen, biochemical, flow cytometry, MLPCN library. Botulinum neurotoxin type A light chain protease (Clostridium botulinum A str. ATCC 3502). multiplex microsphere protease substrate cleavage. inhibition, % at 10 µM. actives 0.17% (n = 360,000); further: plate controls were buffer without enzyme for full effect and enzyme alone for no effect
3CLpro inhibitor = SARS-CoV 3CLpro protease inhibitors, primary screen, biochemical, quenched FRET; Replicase polyprotein 1ab (Severe acute respiratory syndrome coronavirus), P0C6X7; recombinant SARS-CoV 3CLpro, quenched FRET peptide cleavage; inhibition, % at 6 µM; actives 0.14% (n = 290,000); AID 1706, 2009; in the data active means inhibition above about 12%
* = called active by the depositor; u = inconclusive; x = not tested or not shown. Unless noted, no stated cut-off is given here; in the data, active means inhibition above about 30%; inconclusive means no clear call, values can overlap the other calls; inactive means below that.

SMILES	BoNT-F LC inh	Bead autofluor	Anthrax LF inh2	BoNT-A LC inh2	3CLpro inhibitor
CCOC(=O)CCc1c(C)c2ccc(OC(C)C(=O)OCC)c(C)c2oc1=O (centres undefined)	2	20895*	0	2	5
CC(C)(C)c1nnc(NC(=O)C2CCN(C(=O)c3ccco3)CC2)s1	-2	4322	-4	-3	1
O=C(CN1CCN(c2ccccc2F)CC1)NCc1ccccc1	14	3812	-11	1	2
COc1cc(C(=O)NCCC(=O)NCCCN2CCCCC2C)cc(OC)c1OC (centres undefined)	-4	24313*	-4	-2	-1
Cc1cc(C)nc(SCC(=O)Nc2ccc(S(=O)(=O)NCCO)cc2)n1	-1	23188*	0	1	0
COCc1cc(C)nc(NCCO)c1C#N	4	4271	3	1	3
CC(=O)n1ccnc1	-5	5532	-6	0	-4
O=C(N=Nc1c(O)n(C2OC(=O)c3ccccc32)c2ccccc12)c1ccc(O)cc1 (centres undefined)	-8	3270	-4	0	-6
COc1ccc2nc(CNC(=O)C3CCC(=O)N(CCc4ccccc4)C3)[nH]c2c1 (centres undefined)	0	4507	-3	0	1
c1ccc(CSc2ncnc3c2oc2ccccc23)cc1	-27	4629	-4	0	2
O=C1/C(=C\c2ccc(Cl)cc2)CCC1CNc1ccc(Cl)cc1 (centres undefined)	3	3973	4	1	x
O=C1CC(c2cccs2)c2cc3c(cc2N1)OCO3 (centres undefined)	-8	23380*	-2	-3	1
COC(=O)COc1ccc(S(=O)(=O)Nc2ccccc2SC)cc1	-6	23132*	-2	u	3
Fc1ccc(-c2ccnc3nc(N4CCOCC4)nn23)cc1	-3	23704*	-1	-1	0
O=C(CCC(=O)Nc1ccccc1Cl)NNC(=O)c1ccco1	0	2182	0	0	1
CCc1ccc(/C=C2\CN(CC)Cc3c2nc2ccccc2c3C(=O)O)cc1	9	27805*	20	15	-2
COc1ccccc1C(=O)Nc1sc2c(c1C(N)=O)CCCC2	-4	3253	0	-2	-6
CC(=NNC(=S)N1CC2CCC(CC2)C1)c1ccccn1	60*	2877	52*	29	x
CC(C)c1ccc(CC(=O)N2CCC2(C)C(=O)NCC(C)(C)C)cc1 (centres undefined)	2	2847	9	0	x
CC(C)(C)NC(=O)C12CCC(C)(c3nc4ccccc4nc31)C2(C)C (centres undefined)	3	22617*	-1	3	5
Cn1c(=O)c2c(ncn2CC(=O)OCC(=O)NCCc2ccccc2)n(C)c1=O	17	5781	3	0	x
CCOC(=O)c1c(-n2c(C)cc(C=O)c2C)sc2c1CCCC2	0	22089*	-4	0	-1
CC(C)Cc1cc(C(=O)N2N=C(C(F)F)CC2(O)C(F)F)c2ccccc2n1 (centres undefined)	-12	22633*	0	-10	1
Cc1cccc(N2CCN(C(=O)C3CCN(S(=O)(=O)N4CCOCC4)CC3)CC2)c1C	-4	5444	-6	0	3
O=C1CN(C(=O)COC(=O)Cc2ccsc2)c2ccccc2N1	-4	23072*	-2	u	3
SMILES	BoNT-F LC inh	Bead autofluor	Anthrax LF inh2	BoNT-A LC inh2	3CLpro inhibitor
CC(=O)Nc1cccc(Cn2cccn2)c1	x	x	x	x	1
CC(=O)NC12CC3CC(C)(C1)CC(NC(C)=O)(C3)C2	4	23165*	-2	u	0
CCOC(=O)N1CCN(C(=O)c2ccccc2N(C)S(C)(=O)=O)CC1	-4	16798*	-4	-2	0
CC(C)OC(=O)c1ccc(NC(=O)c2cncc(Br)c2)cc1	-4	2362	-2	-1	7
CCc1nc2oc3ccccc3c(=O)c2c(=O)n1-c1ccc(C)cc1	x	x	x	x	4
Cc1ccc(C(=O)NC(Cc2c[nH]c3ccccc23)C(=O)O)cc1 (centres undefined)	0	20051*	-2	u	-2
CNC(=O)CSc1nc2ccccc2c(=O)n1C1CCCCC1	u	3437	-2	-1	2
Cc1ccc(NC(=O)C2(c3ccccc3)CC2(Cl)Cl)cc1C (centres undefined)	-7	3873	0	0	2
COc1ccc(OC)c(NC(=O)COc2coc(CN3CCCc4ccccc43)cc2=O)c1	25	5043	4	0	x
COc1ccc(/C(O)=C/Sc2nnc(Cc3ccccc3)o2)cc1	-4	24165*	-6	-2	1
CC(C)(C)OC(=O)NCCc1nnc(SCc2ccccc2Cl)o1	0	16944*	0	0	2
C(/C=C/c1ccccc1)=N/N1CCN(c2ccccc2)CC1	-10	17556*	-4	u	-1
Nc1cc(S(=O)(=O)N2CCOCC2)ccc1N1CCCCC1	-5	4092	1	0	x
NS(=O)(=O)c1ccc(CCNC(=O)C2CCCCN2S(=O)(=O)c2ccccc2)cc1 (centres undefined)	0	21340*	-17	2	1
Cc1cccc(NC(=O)Cc2c(F)cccc2Cl)n1	7	4204	-6	-2	2
CCOC(=O)Nc1ccc(Oc2ccccc2)cc1	-4	24151*	-2	-3	5
COc1cc(NC(=O)CSc2nnc3n2C(C)(C)Cc2ccccc2-3)cc(OC)c1	-4	16774*	0	-1	-2
O=C(Cc1nc(-c2cnccn2)no1)NNC(=O)Nc1ccccc1	u	4072	35*	u	2
Cc1ccc2c(c1)CCCN2C(=O)c1c(C)noc1C	3	22666*	-6	2	-1
O=c1cc(-c2ccc(Br)cc2)[nH][nH]1	-2	4432	-2	0	3
N/C(=N\OC(=O)c1cccc(Br)c1)c1ccncc1	-2	2031	2	0	-2
CC(=O)Nc1nonc1-c1nc2ccccc2n1Cc1nnc(C)o1	-1	22950*	1	1	3
Cc1ccc2oc3nc(C)c(C(=O)Nc4cccc(C(F)(F)F)c4)cc3c(=O)c2c1	2	22965*	-3	u	1
COc1cc(NC(=O)c2cccs2)c(C(=O)OCC(=O)NC(=O)NCc2ccccc2)cc1OC	5	3259	-4	0	-1
